These results are taken from PubChem BioAssay.

Activity calls are given as the source filed them. Unless noted, no rule for the calls is given here.

The nature of assay [1]: resazurin metabolic signal in HepG2 cells – cell-based, resazurin fluorescence, 24 h, PK04 Diversity Set, profiling panel (AID 1172). The settings on record: HepG2 viability, higher = more signal.
A short description of assay [2]: budding yeast growth changes without added modifier – OD600, strain BY4716, 24 h, basal condition, primary screen (AID 1173). Conditions: S. cerevisiae BY4716 growth, OD600, 24 h; higher = more signal, called active from +8 up or from −8 down.
The nature of assay [3]: viability profiling in MM1S myeloma cells – cell-based, resazurin fluorescence, basal, 24 h, PK04 Diversity Set, profiling panel (AID 1174).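 Also: MM1S multiple myeloma cell line.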 Conditions: higher = more signal, called active from +8 up or from −8 down. On the technique in general: Resazurin is reduced to fluorescent resorufin, in cell work by metabolically active cells.
Assay [4] concerns the target Dihydroorotate dehydrogenase (quinone), mitochondrial (Plasmodium falciparum (isolate 3D7)) (UniProt Q08210). Nature of the assay: inhibition of P. falciparum DHODH – biochemical, C-terminal His tag, absorbance 600 nm, primary screen (AID 1175).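 Also: recombinant parasite enzyme with a five histidine tag at its C terminus.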 Conditions: PfDHODH enzyme, DCIP absorbance 600 nm; higher = more signal, called active from +8 up or from −8 down.
A short description of assay [5]: inhibition of PAO1 biofilm formation – strain PAO1, LB-PBS medium, absorbance 600 nm, primary screen (AID 1176). The settings on record: P. aeruginosa PAO1 growth/biofilm, A600, 12 h; higher = more signal.
Assay [6] in a line: growth modulation of vineyard yeast isolate – strain RM11-1a, OD600, basal, 24 h, primary screen (AID 1177).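 Also: cultures grown under basal conditions with no added stressor.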 The settings on record: S. cerevisiae RM11-1a growth, OD600, 24 h; higher = more signal, called active from +8 up or from −8 down.
A short description of assay [7]: growth of efflux-deficient E. coli DRC39 – strain DRC39, OD650, 24 h, E. coli filamentation inducers, primary screen (AID 1178).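 Also: growth measured as culture turbidity by optical density at 650 nm.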 Conditions: E. coli DRC39 acrAB, higher = more signal, called active from +8 up or from −8 down.
A short description of assay [8]: growth of efflux-deficient E. coli DRC39 – strain DRC39, OD650, 48 h, E. coli filamentation inducers, primary screen (AID 1179).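 Also: screen aims at cell division blockers that make cells filament.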 The settings on record: E. coli DRC39 delta-acrAB growth, higher = more signal, called active from +8 up or from −8 down.
Assay [9] is described as follows: viability profiling in RPMI8226 myeloma cells – cell-based, resazurin fluorescence, basal, 24 h, PK04 Diversity Set, profiling panel (AID 1180).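 Also: RPMI8826 multiple myeloma cell line at 5000 cells per well.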 The settings on record: higher = more signal.
Assay [10] has as its target E3 ubiquitin-protein ligase XIAP (Homo sapiens) (UniProt P98170). Nature of the assay: small molecules binding XIAP protein – biophysical, small-molecule microarray, fluorescence 635 nm, primary screen (AID 1181).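 Also: score merges 667 nm emission and signal to noise over triplicate slides.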 Conditions: higher = more signal.
In assay [11] the test system is XIP peptide (Xip251-270) binding. Nature of the assay: XIP fragment 251-270 binding compounds – biochemical, small-molecule microarray, fluorescence 635/667 nm, 0.1 µg/mL protein, primary screen (AID 1182). The settings on record: fluorescent protein binding, 635 nm, higher = more signal, called active from +8 up or from −8 down.
Another assay relates to XIP peptide (Xip251-270). Briefly: compounds binding XIP fragment 251-270 – biochemical, small-molecule microarray, fluorescence 635/667 nm, 0.5 µg/mL protein, primary screen (AID 1183). Conditions: fluorescence 635 nm, higher = more signal.
The nature of assay [12]: blood-stage malaria parasite viability loss – strain 3D7, DAPI fluorescence, 100 nL, primary screen (AID 1184).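 Also: parasites grown inside human red blood cells in medium with human serum.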 The settings on record: P. falciparum 3D7 growth, 3 d, higher = more signal.
The target in assay [13] is Homeobox protein Hox-A13 (Mus musculus) (UniProt Q62424). Nature of the assay: disruptors of Hoxa13 oligonucleotide interaction – biochemical, fluorescence polarization, labeled oligonucleotide, primary screen (AID 1185). Conditions: Hoxa13:DNA binding, 15 min, higher = more signal, called active from +8 up or from −8 down. (In general: Polarisation of emitted light reports the rotation of a fluorescent probe.)
Homeobox protein Hox-A13 (Mus musculus), sequence (Q62424 whole entry, looked up): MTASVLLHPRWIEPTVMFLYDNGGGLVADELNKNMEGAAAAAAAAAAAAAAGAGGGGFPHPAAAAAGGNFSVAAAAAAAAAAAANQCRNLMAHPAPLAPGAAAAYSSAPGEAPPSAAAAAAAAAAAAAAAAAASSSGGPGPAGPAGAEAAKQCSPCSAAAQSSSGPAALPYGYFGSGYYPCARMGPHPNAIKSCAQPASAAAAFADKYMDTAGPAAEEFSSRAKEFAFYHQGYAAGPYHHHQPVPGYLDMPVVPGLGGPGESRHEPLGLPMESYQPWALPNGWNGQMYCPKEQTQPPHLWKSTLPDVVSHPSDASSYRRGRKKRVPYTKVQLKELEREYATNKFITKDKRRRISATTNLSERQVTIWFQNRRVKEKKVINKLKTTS

Assay [14] is described as follows: blockers of DNA damage checkpoint Chk1 activation – imaging, HeLa, hydroxyurea, phospho-Chk1 antibody, percent positive cells, primary screen (AID 1186). The settings on record: hydroxyurea-induced phospho-Chk1 immunofluorescence imaging, higher = more signal.
The nature of assay [15]: blockers of DNA damage checkpoint Chk1 activation – imaging, HeLa, hydroxyurea, phospho-Chk1 nuclear intensity, primary screen (AID 1187). Conditions: hydroxyurea-induced phospho-Chk1 immunofluorescence imaging, higher = more signal.

Dihydroorotate dehydrogenase (quinone), mitochondrial (Plasmodium falciparum (isolate 3D7)), sequence (Q08210 whole entry, looked up): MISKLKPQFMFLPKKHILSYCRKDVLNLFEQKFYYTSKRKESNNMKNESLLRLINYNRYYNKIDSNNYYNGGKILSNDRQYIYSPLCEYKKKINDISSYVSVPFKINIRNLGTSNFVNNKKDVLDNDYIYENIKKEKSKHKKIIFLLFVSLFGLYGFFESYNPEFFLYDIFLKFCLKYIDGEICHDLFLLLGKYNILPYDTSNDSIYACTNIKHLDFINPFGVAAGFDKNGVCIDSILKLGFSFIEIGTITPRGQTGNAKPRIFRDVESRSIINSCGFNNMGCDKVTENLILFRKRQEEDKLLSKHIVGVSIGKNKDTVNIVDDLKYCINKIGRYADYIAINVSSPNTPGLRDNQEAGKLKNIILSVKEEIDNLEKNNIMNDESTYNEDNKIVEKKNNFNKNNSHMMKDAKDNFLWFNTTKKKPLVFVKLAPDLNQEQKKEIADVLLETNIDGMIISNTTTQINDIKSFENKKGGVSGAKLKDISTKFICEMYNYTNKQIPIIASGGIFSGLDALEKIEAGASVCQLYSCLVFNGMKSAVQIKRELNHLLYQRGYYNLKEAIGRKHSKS
E3 ubiquitin-protein ligase XIAP (Homo sapiens), sequence (P98170 whole entry, looked up, the tested form may be a part): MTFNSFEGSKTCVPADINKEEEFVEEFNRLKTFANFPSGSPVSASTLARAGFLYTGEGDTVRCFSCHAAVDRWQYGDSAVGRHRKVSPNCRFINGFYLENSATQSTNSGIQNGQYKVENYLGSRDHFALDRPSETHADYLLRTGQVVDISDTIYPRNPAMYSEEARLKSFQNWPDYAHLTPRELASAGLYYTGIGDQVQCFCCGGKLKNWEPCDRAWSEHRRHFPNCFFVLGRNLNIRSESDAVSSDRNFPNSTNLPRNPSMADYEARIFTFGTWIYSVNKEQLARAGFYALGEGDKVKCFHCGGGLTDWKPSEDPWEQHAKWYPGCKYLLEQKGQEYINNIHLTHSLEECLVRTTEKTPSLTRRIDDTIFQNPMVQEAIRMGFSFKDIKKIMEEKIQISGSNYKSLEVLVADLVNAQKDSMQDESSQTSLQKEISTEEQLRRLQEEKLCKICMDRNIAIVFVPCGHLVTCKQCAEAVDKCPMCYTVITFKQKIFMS

For the compound `CCOC(=O)C[C@H]1[C@H](OC(=O)c2ccc(-c3ccccc3)cc2)[C@@H](NC(=O)c2ccccc2)c2cc(OCCCO)ccc2N1C(=O)c1ccc2ccccc2n1`, the z-score in [1] is -0.471; in [2], 0.171 (inactive); in assay [3] it was -0.397 (inactive); in [5], -0.17 (inactive); in [6] it was -0.888 (inactive); in assay [7], 0.27 (inactive). In addition, the z-score in assay [8] is 0.256 (inactive); in assay [9], -0.258; in [12], 1.24; in assay [13] it was -1.19 (inactive); in assay [14], -0.0348 (inactive); in assay [15], -0.234 (inactive). Besides, the composite z-score in [4] is -0.12 (inactive); in [10], 0.132; in assay [11] it was 0.304 (inactive); in the assay with XIP peptide (Xip251-270), 0.0388.

Turning to `CC(c1ccccc1)C(O)C1C=CC2C(=O)N(C)C(=O)C2N1NC(=O)OC(C)(C)C` (stereo not given), the z-score was -0.67 in assay [1]; -0.424 (inactive) in assay [2]; -0.267 (inactive) in assay [3]; 0.903 (inactive) in assay [5]; 0.732 (inactive) in [6]; -0.182 (inactive) in assay [7]. Further, the z-score in [8] is -0.339 (inactive); in assay [9], 0.15; in assay [12], 1.05; in [13] it was -2.6 (inactive); in [14], -0.129 (inactive); in [15], -0.0976 (inactive). Besides, the composite z-score was -0.14 (inactive) in [4], 0.184 in [10], 2.04 (inactive) in assay [11] and 0.63 with XIP peptide (Xip251-270).

As for `CC(C)N1CC=CC23O[C@@H]4C=CCOC(=O)[C@@H]4[C@H]2C(=O)N(CCCCCO)[C@@H]3C1=O` (stereo not given in full), the z-score was 0.413 in assay [1]; -0.746 (inactive) in assay [2]; 1.27 (inactive) in assay [3]; 0.897 (inactive) in assay [5]; -1.06 (inactive) in assay [6]; 0.319 (inactive) in [7]. Moreover, the z-score was -0.134 (inactive) in assay [8]; 0.888 in [9]; -0.758 in assay [12]; -3.4 (inactive) in assay [13]; 0.0031 (inactive) in assay [14]; -0.0755 (inactive) in assay [15]. Besides, the composite z-score in assay [4] is -1.85 (inactive); in assay [10] it was -0.216; in assay [11] it was 0.334 (inactive); with XIP peptide (Xip251-270), 0.729.

For the compound `CC#CC(=O)Oc1ccc(Br)cc1C=CC(=O)OCC`, the z-score in assay [1] is -0.0419; in [2], -14.7 (active); in assay [3], -2.38 (inactive); in [5] it was 0.312 (inactive); in [6], -10.6 (active); in assay [7], -0.0142 (inactive). Besides, the z-score in assay [8] was -1.01 (inactive); in assay [9] it was -3; in assay [12] it was -1.65; in assay [13], -3.79 (inactive); in assay [14], 0.309 (inactive); in assay [15], -1.03 (inactive). Moreover, the composite z-score in [4] was -0.632 (inactive); in [10], 1.25; in assay [11] it was 1.17 (inactive); in the assay on XIP peptide (Xip251-270), -0.101.

As to `O=C1OCCC=C[C@H]2OC34C=CCN(c5ccc(Cl)cc5)C(=O)[C@H]3N(CCCO)C(=O)[C@@H]4C12` (stereo not given in full), the z-score was -0.281 in assay [1]; -0.757 (inactive) in [2]; 0.357 (inactive) in assay [3]; 0.248 (inactive) in [5]; -0.163 (inactive) in [6]; 0.881 (inactive) in [7]. Moreover, the z-score in [8] was 0.415 (inactive); in assay [9] it was -0.658; in [12] it was -1.83; in assay [13], -3.2 (inactive); in [14], -0.511 (inactive); in assay [15], -0.536 (inactive). In addition, the composite z-score in assay [4] was -0.792 (inactive); in assay [10], -0.0826; in assay [11], -0.869 (inactive); in the assay on XIP peptide (Xip251-270), -0.481.

Turning to `CN(C)CCCCCCNC(=O)[C@@H]1C[C@@H]2C(=O)N[C@@H](CCCC[N+](C)(C)C)C(=O)N2[C@@H]1c1ccc(O)cc1`, the z-score in assay [1] is -0.916; in assay [2], -0.661 (inactive); in assay [3], -1.07 (inactive); in assay [5], -0.0212 (inactive); in assay [6], -0.0569 (inactive); in assay [7], 0.301 (inactive). The z-score in assay [8] is 0.575 (inactive); in [9], -0.746; in assay [12] it was 1.99; in [13], -1.64 (inactive); in assay [14] it was 0.702 (inactive); in [15] it was 0.0464 (inactive). For the same compound, the composite z-score in assay [4] is -1.06 (inactive); in assay [10] it was 0.0785; in assay [11], 0.759 (inactive); with XIP peptide (Xip251-270) it was 0.146.

Take `O=C1O[C@@H](c2ccccc2)[C@@H](c2ccccc2)N2[C@@H](c3ccc(OCCO)cc3)[C@]3(C(=O)Nc4ccc(C#CC5=CCCCC5)cc43)[C@@H](C(=O)N3CCCCCCC3)[C@H]12`: the z-score in assay [1] is -0.399; in [2], 0.593 (inactive); in [3], 0.0902 (inactive); in [5] it was 1.77 (inactive); in assay [6], 0.911 (inactive); in [7], -1.32 (inactive). Also, the z-score is 0.0745 (inactive) in [8]; 0.152 in [9]; -2.22 in [12]; -15.4 (active) in assay [13]; 0.201 (inactive) in [14]; 0.474 (inactive) in assay [15]. Moreover, the composite z-score was -0.73 (inactive) in assay [4], 0.642 in assay [10], 1.43 (inactive) in assay [11] and 0.679 in the assay on XIP peptide (Xip251-270).

Turning to `C=CCN1C(=O)[C@]2(O[C@H](CCO)[C@@H]([Si](C)(C)c3ccc(OC)cc3)[C@@H]2C)c2cc(N(C=O)c3ccccc3)ccc21`, the z-score in assay [1] is -6; in assay [2], 1.14 (inactive); in [3], -8.61 (active); in [5], 0.0245 (inactive); in [6], 3.98 (inactive); in [7], 1.72 (inactive). In addition, the z-score was 0.905 (inactive) in assay [8]; -6.23 in assay [9]; -2.52 in assay [12]; -3.67 (inactive) in assay [13]; -1.11 (inactive) in assay [14]; -0.984 (inactive) in assay [15]. The composite z-score in assay [4] is 0.637 (inactive); in assay [10], -0.0189; in [11], 1.94 (inactive); in the assay with XIP peptide (Xip251-270), 0.749.

With `CC=CC(O)C1C=CC2C(=O)N(C)C(=O)C2N1N(c1ccccc1)c1ccccc1` (stereo not given), the z-score in [1] was 0.0376; in assay [2], 0.554 (inactive); in assay [3], -0.505 (inactive); in assay [5], -0.531 (inactive); in assay [6], 0.823 (inactive); in assay [7], -1.15 (inactive). In addition, the z-score in assay [8] was -0.321 (inactive); in assay [9], -0.905; in assay [12] it was 0.0212; in assay [13], -0.125 (inactive); in assay [14], 0.341 (inactive); in assay [15] it was 0.365 (inactive). The composite z-score was 1.13 (inactive) in assay [4], 0.0116 in assay [10], 0.212 (inactive) in assay [11] and 0.414 in the assay with XIP peptide (Xip251-270).

For `C[C@H]1C2[C@H](Cc3ccccc3)NC(=O)[C@]23C(=O)NCC(=O)N2CCC[C@H]2C(=O)NC/C=C/CCC/C=C/C3[C@@H]2O[C@]12C` (stereo not given in full), the z-score in [1] was -1.11; in assay [2] it was -1.17 (inactive); in assay [3], -0.111 (inactive); in assay [5], -0.578 (inactive); in assay [6] it was -0.0879 (inactive); in assay [7] it was 1.2 (inactive). For the same compound, the z-score in assay [8] was 0.601 (inactive); in [9] it was 0.277; in assay [12], -1.48; in assay [13], -3.96 (inactive); in assay [14] it was 0.0614 (inactive); in assay [15], 0.0823 (inactive). Moreover, the composite z-score is -0.0305 (inactive) in [4], -0.152 in assay [10], -0.416 (inactive) in [11] and -0.56 in the assay with XIP peptide (Xip251-270).
